The text below walks through data of PubChem BioAssay (NCATS).

Results filed as inconclusive are left out. Active and inactive are the calls of the source. Calls come from the whole dose curve; as a rule, active = well fitted curve in the direction sought with a large enough effect; inconclusive = small, poorly fitted or top-dose-only effect, or another doubt; inactive = no such curve, though single readings can be large; an effect the other way counts as inactive or inconclusive.

Assay [1] in a line: NS1 protein of Zika virus - qHTS assay to identify small molecule inhibitors in human HEK 293 cells (AID 1347053). Note: series mostly up to about 46 µM; nearly all actives have a fitted effect of over 55% in size. The method, boiled down:
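HEK 293 cells, seeded 20 h at 37 C, were pretreated with compound 1 h, then infected with ZIKV MR766 (MOI = 0.5) for 24 h. NS1 was read by TR-FRET with two anti-NS1 antibodies, normalized to uninfected and infected wells.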

A short description of assay [2]: qHTS of pediatric cancer cell lines to identify multiple opportunities for drug repurposing: Primary screen for TC32 cells (AID 1347089). Note: nearly all actives have a fitted effect of over 60% in size. Note: potency is the fitted concentration of half-maximal effect. In outline: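 Luminescent ATP read-out (CellTiter-Glo) of metabolically active TC32 cells after 48 h exposure. Concentration-response curves came from 11-point (MIPE, 0.78 nM–46 µM) or 8-point (NPC, 0.59 nM–46 µM) primary titrations; follow-up used 11 points.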
Background: qHTS replaces the single test concentration by a dilution series.

Assay [3] can be described thus: qHTS of pediatric cancer cell lines to identify multiple opportunities for drug repurposing: Primary screen for SJ-GBM2 cells (AID 1347091). Note: potency is the fitted concentration of half-maximal effect. The method, boiled down:
(§1)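 Eight- or eleven-point concentration series, 48 h treatment at 37 degrees C in growth media; readout CellTiter-Glo luminescence. Potency and efficacy were taken from the concentration-response curves.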

A short description of assay [4]: qHTS of pediatric cancer cell lines to identify multiple opportunities for drug repurposing: Primary screen for A673 cells (AID 1347092). Note: nearly all actives have a fitted effect of over 45% in size. Note: potency is the fitted concentration of half-maximal effect. In outline:
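Cell viability of A673 measured by CellTiter-Glo ATP luminescence after 48 hours compound exposure. Dilution series spanned 0.78 nM to 46 µM (MIPE, 11-point) or 0.59 nM to 46 µM (NPC, 8-point); bortezomib 2.3 uM positive control.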

Assay [5] in a line: qHTS of pediatric cancer cell lines to identify multiple opportunities for drug repurposing: Primary screen for SK-N-MC cells (AID 1347093). Note: potency is the fitted concentration of half-maximal effect. The method, boiled down:
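Metabolically active cells were quantified by ATP-dependent luminescence (CellTiter-Glo, 15 min at room temperature) following 48 h treatment. Cells had been plated at 500-1,000 per well and settled for 5 h beforehand.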

Assay [6] in a line: qHTS of pediatric cancer cell lines to identify multiple opportunities for drug repurposing: Primary screen for NB-EBc1 cells (AID 1347095). Note: potency is the fitted concentration of half-maximal effect. In outline: (§2)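 500-1,000 cells/well; 5 h pre-incubation 37 °C/5% CO2; compound pinned; 48 h; CellTiter-Glo, 15 min RT; luminescence. MIPE 11-pt from 0.78 nM, NPC 8-pt from 0.59 nM final. Bortezomib 2.3 µM final as positive control.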
A short description of assay [7]: qHTS of pediatric cancer cell lines to identify multiple opportunities for drug repurposing: Primary screen for Saos-2 cells (AID 1347097). Note: nearly all actives have a fitted effect of over 40% in size. Note: potency is the fitted concentration of half-maximal effect. The method, boiled down: as §2
Assay [8] in a line: qHTS of pediatric cancer cell lines to identify multiple opportunities for drug repurposing: Primary screen for NB1643 cells (AID 1347099). Note: nearly all actives have a fitted effect of over 50% in size. Note: potency is the fitted concentration of half-maximal effect. The method, boiled down: as §2
Assay [9] is described as follows: qHTS of pediatric cancer cell lines to identify multiple opportunities for drug repurposing: Primary screen for LAN-5 cells (AID 1347100). Note: potency is the fitted concentration of half-maximal effect. In outline:
(§3)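 Cells (500-1,000/well) in growth media were settled 5 h at 37 degrees C, then given compounds for 48 h. Viability was read as CellTiter-Glo luminescence. Primary runs used MIPE at 11 points (0.78 nM-46 µM) and NPC at 8 points (0.59 nM-46 µM); follow-ups used 11 points.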

A short description of assay [10]: qHTS of pediatric cancer cell lines to identify multiple opportunities for drug repurposing: Primary screen for Rh18 cells (AID 1347102). Note: nearly all actives have a fitted effect of over 65% in size. Note: potency is the fitted concentration of half-maximal effect. The method, boiled down:
as §3

Assay [11] is described as follows: qHTS of pediatric cancer cell lines to identify multiple opportunities for drug repurposing: Primary screen for BT-37 cells (AID 1347094). Note: series mostly up to about 57 µM. The method, boiled down: as §2
Assay [12] can be described thus: qHTS of pediatric cancer cell lines to identify multiple opportunities for drug repurposing: Primary screen for U-2 OS cells (AID 1347096). Note: nearly all actives have a fitted effect of over 50% in size. The method, boiled down: as §3
Assay [13] is described as follows: qHTS of pediatric cancer cell lines to identify multiple opportunities for drug repurposing: Primary screen for BT-12 cells (AID 1347101). Note: nearly all actives have a fitted effect of over 25% in size. Note: potency is the fitted concentration of half-maximal effect. The method, boiled down: (§4)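 Cells (500-1,000/well) rested 5 h, then received compounds for 48 h; metabolically active cells were measured by CellTiter-Glo luminescence. Final concentrations spanned up to 46 µM (MIPE, 11-point) or 0.59 nM-46 µM (NPC, 8-point) in primary screens, 11-point in follow-ups.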

Assay [14] can be described thus: qHTS of pediatric cancer cell lines to identify multiple opportunities for drug repurposing: Primary screen for DAOY cells (AID 1347090). Note: nearly all actives have a fitted effect of over 55% in size. Note: potency is the fitted concentration of half-maximal effect. The method, boiled down: as §1
Assay [15] can be described thus: qHTS of pediatric cancer cell lines to identify multiple opportunities for drug repurposing: Primary screen for OHS-50 cells (AID 1347103). Note: nearly all actives have a fitted effect of over 40% in size. Note: potency is the fitted concentration of half-maximal effect. The method, boiled down:
as §4

The nature of assay [16]: qHTS of pediatric cancer cell lines to identify multiple opportunities for drug repurposing: Primary screen for SK-N-SH cells (AID 1347098). Note: nearly all actives have a fitted effect of over 65% in size. Note: potency is the fitted concentration of half-maximal effect. In outline:
as §4

Regarding `COc1cc(Nc2ncc3c(n2)-c2ccc(Cl)cc2C(c2c(F)cccc2OC)=NC3)ccc1C(=O)O`, the Potency entry in assay [1] and in assay [4] was “inactive” throughout. For the same compound, the Potency in assay [2] was 0.186 µM (active); in [3], 0.0209 µM (active); in [5], 0.0743 µM (active); in assay [6] it was 0.0332 µM (active); in assay [7] it was 4.69 µM (active); in assay [8] it was 13.2 µM (active). Further, the Potency in assay [9] was 0.0093 µM (active); in assay [10], 20.9 µM (active).
`COCCNCCCn1c(C(=O)CF)c(-c2ccc(C)cc2)c2c(N)ncnc21`: the Potency entry in assay [1], in assay [2], in assay [11], in assay [6], in assay [12] and in assay [9] was “inactive” each time. The Potency entry in [13] was “inactive”. Further, the Potency in assay [4] was 23.5 µM (active).
`CCN(c1ccccc1)c1cc(NC)[n+](C)c(C)n1`: the Potency entry in [1], in assay [2], in assay [14], in [5], in assay [12] and in assay [8] was “inactive” in each case. In addition, the Potency result in [13], in assay [10] and in assay [15] was “inactive” each time.
With `COc1cc2c(cc1OC)CN(CCc1ccc(NC(=O)c3cccc4c(=O)c5cccc(OC)c5[nH]c34)cc1)CC2`, the Potency entry in [1], in [2], in assay [3], in assay [11], in [6] and in assay [12] was “inactive” throughout. Also, the Potency entry in assay [7], in assay [9], in assay [10] and in assay [15] was “inactive” each time. Besides, the Potency in assay [4] was 4.69 µM (active); in assay [5], 10.5 µM (active); in assay [8], 7.43 µM (active).
In the case of `OCCC#Cc1nc(-c2ccc(F)cc2)c(-c2ccncc2)n1CCCc1ccccc1`, the Potency result in [1], in [2] and in [16] was “inactive” each time. For the same compound, the Potency in assay [3] is 23.5 µM (active); in [4], 18.7 µM (active); in assay [5], 18.7 µM (active); in assay [6], 16.6 µM (active); in assay [9], 16.6 µM (active); in assay [15], 27.3 µM (active).
For `C[C@]1(c2nc3c(C(N)=O)cccc3[nH]2)CCCN1`, the Potency entry in [1], in [2], in assay [12] and in assay [10] was “inactive” in each case. The Potency is 14.8 µM (active) in assay [4], 1.18 µM (active) in assay [5], 20.9 µM (active) in assay [7] and 9.35 µM (active) in assay [8].
As to `CC(=O)NC(C)c1ccc(Oc2ccc(OC(C)C)cc2)cc1` (stereo unspecified), the Potency result in [1], in assay [2] and in assay [12] was “inactive” in each case. Also, the Potency is 23.5 µM (active) in assay [4], 13.2 µM (active) in assay [5], 19.3 µM (active) in assay [13] and 21.7 µM (active) in assay [15].
On to `N#Cc1ccc(C(c2ccc(C#N)cc2)n2cncn2)cc1`, for which the Potency result in assay [1], in assay [2], in assay [3], in [6], in assay [12] and in assay [9] was “inactive” each time. In addition, the Potency result in [10] was “inactive”.
On to `CC1(C)CNc2cc(NC(=O)c3cccnc3NCc3ccncc3)ccc21`, for which the Potency result in [1] and in assay [12] was “inactive” each time. The Potency in assay [2] was 26.2 µM (active); in [14] it was 1.18 µM (active); in assay [6] it was 9.35 µM (active); in assay [9] it was 20.9 µM (active).
Regarding `c1ccc(-c2nn3c(c2-c2ccnc4cc(OCCN5CCOCC5)ccc24)CCC3)nc1`, the Potency entry in assay [1], in assay [2], in assay [14], in assay [5], in assay [12] and in assay [16] was “inactive” in each case. In addition, the Potency result in assay [10] was “inactive”.
Turning to `Cc1c(CCOc2ccc(C(=O)O)cc2)c2cc(Cl)ccc2n1C(c1ccccc1)c1ccccc1`, the Potency entry in [1], in [2], in [3], in [12] and in assay [10] was “inactive” in each case. The Potency in assay [4] was 18.7 µM (active); in [5], 14.8 µM (active); in [16], 24.1 µM (active).
As to `N#CC[C@H](C1CCCC1)n1cc(-c2ncnc3[nH]ccc23)cn1`, the Potency result in assay [1], in assay [2], in [3], in [6], in [12] and in [13] was “inactive” in each case. Moreover, the Potency in assay [4] was 23.5 µM (active); in assay [5], 23.5 µM (active); in assay [8] it was 14.8 µM (active); in [9], 18.7 µM (active).
Regarding `O=C(Nc1ccc(F)c(C(F)(F)F)c1)Nc1nnc(-c2ccncc2)s1`, the Potency entry in assay [1], in assay [2], in assay [3], in [12], in assay [7] and in assay [9] was “inactive” throughout. Also, the Potency result in [10] and in [15] was “inactive” in each case. Further, the Potency in assay [5] is 20.9 µM (active).
